# Results as given in PubChem BioAssay AID504340 (NMMLSC, 2011).
# Unmarked numbers belong to inactive results. Active and inactive are the calls of the source.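 The calls were made as follows: active = GFP response above 150% of the DMSO control; inconclusive = Under 70 cell events counted for a yeast strain; inactive = the rest.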
# Assay: yeast TOR pathway CIT2-GFP reporter retest – flow cytometry, third cherry pick, single plex, confirmation (AID 504340);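 also: median GFP fluorescence over all cells with no mother versus daughter split; sample signal as a ratio to the plate DMSO mean so 100% equals DMSO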
# Conditions: S. cerevisiae CIT2-GFP strain, 3 h, at 10 µM, stronger effect = higher value
row,Structure (SMILES),GFP response vs DMSO
1,CC(=O)Nc1ccc(-c2nc3cc(Cl)ccc3o2)cc1,91.2%
2,Cn1c(NCCO)nc2c(c1=O)C1(CCCCC1)Cc1ccccc1-2,116%
3,Nc1cc(C(=O)O)c(N)c2c1C(=O)c1ccccc1C2=O,94.5%
4,Nc1nc(NCCOCCO)nc(Nc2cccc(F)c2)c1[N+](=O)[O-],96.1%
5,COc1ccc(OC)c2c(=O)cc(C(=O)O)[nH]c12,111%
6,CS(=O)(=O)c1nc(-c2ccc(F)cc2)cc(C(F)(F)F)n1,107%
7,O=c1cc(C(F)(F)F)[nH]c2c(OC(F)(F)F)cccc12,107%
8,COC(=O)c1cc(=O)c2cccc(OC)c2[nH]1,101%
9,C/C(=N\NC(=O)c1cccc2ccccc12)c1cccnc1,91.2%
10,CSc1ccccc1OCc1cc(C(=O)N2CCN(C)C(c3ccccc3)C2)no1 (stereo not given),99.3%
11,C=CCNc1nc(N)c([N+](=O)[O-])c(Nc2cccc(Cl)c2)n1,114%
12,CC(=O)CC(=O)Nc1ccc(C(N)=O)cc1,106%
13,COc1ccc(OC)c(Nc2nc(NCCC(C)C)nc(N)c2[N+](=O)[O-])c1,103%
14,COc1ccc(Nc2nc(NN)nc(C)c2[N+](=O)[O-])cc1,94.5%
15,CC1=NNC(=O)/C1=C\c1cn(-c2ccccc2)nc1-c1ccc(F)cc1,124%
16,Cc1ccc(NN2C(=O)C=C(c3ccccc3)C2=O)cc1,151% (active)
17,O=C(O)c1ccc(C=NNC(=O)c2cccc3ccccc23)cc1,106%
18,COCCNc1nc(N)c([N+](=O)[O-])c(Nc2ccc(F)cc2)n1,101%
19,C[n+]1cccc2c(Br)ccc([O-])c21,97.7%
20,COc1ccccc1Nc1nc(NCCO)nc(N)c1[N+](=O)[O-],111%
